HT1080-NT tox: kills 2HG-producing HT-1080-NT fibrosarcoma cells; HT-1080-NT fibrosarcoma viability, CellTiter-Glo ATP luminescence, 48 h; Potency, µM (doses to about 46.1 µM), actives largely listed as cytotoxic; 360,000 tested, 1.6% active;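 also: NT is the 2HG producing partner of a matched IDH1 knockdown line; nearly all actives have a fitted effect of over 55% in size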
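A 48-hour cytotoxicity screen used HT-1080-NT cells plated 2 hours before compound delivery. ATP-based CellTiter-Glo luminescence measured viability, normalized to DMSO and no-cell controls.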
DT40 TDP1 no CPT: qHTS for Inhibitors of human tyrosyl-DNA phosphodiesterase 1 (TDP1): qHTS in cells in absence of CPT; DT40 Tdp1-/- hTDP1 cells, no CPT, ATP luminescence, 48 h; Potency, µM (top dose mostly 46.2 µM), hits mostly inhibitors; 420,000 tested, 15% active; AID 686978, 2013; also: nearly all actives have a fitted effect of over 55% in size
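Seeded 400 DT40-hTDP1 cells/well (vehicle DMSO, no 20 nM CPT); pinned compounds; ≥48 hr at 37 °C; CellTiter-Glo luminescence as viability measure.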
TDP1 cell CPT: DT40-hTDP1 cell growth loss with CPT. chicken DT40 Tdp1-/-;hTDP1 cells + 20 nM CPT, ATP luminescence, 48 h. Potency, µM (highest dose often 46.2 µM), usual class: inhibitors. 420,000 tested, 12% active. AID 686979; also: nearly all actives have a fitted effect of over 55% in size
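Chicken DT40 Tdp1-/- cells complemented with human TDP1, 400 cells/well, exposed to compounds plus 20 nM camptothecin for at least 48 h at 37 C; viability read as ATP content by CellTiter-Glo luminescence.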
IL1B secr inh: inflammasome signaling inhibition, IL-1 beta readout; THP-1 LPS/ATP IL-1B secretion, AlphaLISA, 16 h; active compounds read low; activity change, % at 57.5 µM; 360,000 tested, 4.7% active; in the data active = activity change below about -50%; inconclusive = mostly about -30% to -49%
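Secreted IL-1B measured by AlphaLISA bead assay after 16 h compound exposure of THP-1 cells; compounds (final up to 57.5 uM) added 1 h before LPS (250 ng/mL) and ATP (1.25 mM) stimulation; lower signal means less secretion.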
HT1080 IDH1KD tx: toxicity to HT-1080 IDH1 knockdown cells (counter line) | Potency, µM (highest dose often 46.1 µM), hits mostly cytotoxic | HT-1080 IDH1 knockdown viability, ATP luminescence, 48 h | 360,000 tested, 2% active | AID 686971
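In this qHTS, HT-1080 cells depleted of IDH1 are exposed for 48 h at 37 °C to compound titrations. Toxicity is scored from CellTiter-Glo luminescence, with DMSO as full viability and medium alone as none.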
Each line names hits and unclear results; the compound was inactive in the other large screens. The list is not random: actives were taken first. Their share in the collection is about 19%. Unless noted, calls follow the shape of the dose curve; as a rule, active = well fitted curve in the direction sought with a large enough effect; inconclusive = small, poorly fitted or top-dose-only effect, or another doubt; inactive = no such curve, though single readings can be large; an effect the other way counts as inactive or inconclusive.

O=C(NC(=S)Nc1cccc(Cl)c1Cl)C1CC1	DT40 TDP1 no CPT inconclusive, TDP1 cell CPT 13µM
Cc1oc(-c2ccccc2NC(=O)c2ccccc2)nc1CNC(=O)c1cccc(-n2cccn2)c1	none (no result: HT1080-NT tox, IL1B secr inh, HT1080 IDH1KD tx)
COc1ccc(N(C(=O)c2snc(C(N)=O)c2N)C(CC(C)C)C(=O)NCC2CCCO2)cc1 (stereo unspecified)	none
OC1(c2cccnc2)CCN(Cc2ccc3c(c2)CN(Cc2ccc(F)c(F)c2)CCO3)CC1	DT40 TDP1 no CPT 11.6µM (no result: HT1080-NT tox, IL1B secr inh, HT1080 IDH1KD tx)
O=S1(=O)N[C@H](Cc2ccccc2)COc2cccc(N3CCN(Cc4ccccc4F)CC3)c21	HT1080-NT tox inconclusive, DT40 TDP1 no CPT inconclusive, TDP1 cell CPT inconclusive, HT1080 IDH1KD tx inconclusive
O=C(CCN1CCc2ccccc2C1)c1ccc2c(c1)OCCO2	DT40 TDP1 no CPT 3.7µM, TDP1 cell CPT 5.8µM
Cc1ccccc1N1CCN(C(=O)c2cc(-c3ccccc3)nc3c2cnn3C(C)C)CC1	none
O=C(CSc1ncccn1)NCC1CCCO1 (stereo unspecified)	none
CCOC(=O)Cc1c(C)nc(SC)[nH]c1=O	none
Brc1ccccc1OCCCOc1cccc2cccnc12	DT40 TDP1 no CPT inconclusive, TDP1 cell CPT inconclusive, HT1080 IDH1KD tx inconclusive
CC1(C)CC(NC(=O)C2CCN(S(=O)(=O)c3cccc(C(F)(F)F)c3)CC2)CC(C)(C)N1	none
COc1ccc(C2C(C#N)=C(N)Oc3cc(O)ccc32)cc1OC (stereo unspecified)	TDP1 cell CPT inconclusive
CN(C(=O)c1cccc(NC(=O)Cc2ccc(NC(=O)C3CCN(C(=O)C4CCC4)CC3)cc2)c1)C1CC1	none
COc1ccc(/C=N/NC(=O)c2cc(-c3ccccc3OC)nc3ccccc23)cc1COC(C)=O	DT40 TDP1 no CPT 14.1µM, TDP1 cell CPT 10µM
COC(=O)N1CCC2(CCCN(Cc3cc(C(F)(F)F)cc(C(F)(F)F)c3)C2)CC1	none (no result: HT1080-NT tox, IL1B secr inh, HT1080 IDH1KD tx)
CCN1CCN(C(=O)CCc2nnc(CCCCc3ccccc3)o2)[C@@H](C)C1=O	none
CCOc1ccccc1N1CCN(c2nc(N)c(C#N)c(CC#N)c2C#N)CC1	DT40 TDP1 no CPT 20.6µM, TDP1 cell CPT inconclusive
CCCCCN(C(=O)CCC(=O)OC(C)C(=O)c1ccc(Cl)cc1)c1c(N)n(CCCC)c(=O)[nH]c1=O (stereo unspecified)	none
CCOC(=O)C1CCN(CC(O)COCc2ccccc2)CC1 (stereo unspecified)	none
COC(=O)[C@@]12C[C@@H](CC(=O)NCc3cccc4ccccc34)C(=O)N(Cc3ccccc3)C1=CCC(C)(C)C2	HT1080-NT tox inconclusive, DT40 TDP1 no CPT inconclusive, TDP1 cell CPT inconclusive, IL1B secr inh -61, HT1080 IDH1KD tx inconclusive
COc1ccc(C2(O)CCN(CC(=O)Nc3nc(-c4ccccc4)cs3)CC2)cc1	HT1080-NT tox inconclusive, DT40 TDP1 no CPT inconclusive, TDP1 cell CPT inconclusive, IL1B secr inh -98, HT1080 IDH1KD tx inconclusive
CC(=O)c1ccc(NC(=O)CCNC(=O)c2ccccc2Cl)cc1	HT1080 IDH1KD tx inconclusive
Cc1n[nH]c2ccc([N+](=O)[O-])cc2c1=O	none
O=C(CCS(=O)(=O)c1ccc(F)cc1)Nc1nc(-c2ccccn2)cs1	DT40 TDP1 no CPT 7.31µM, TDP1 cell CPT 8.2µM, IL1B secr inh inconclusive
CCOC(=O)N1CCC(NC(=O)c2ccc(CS(=O)c3cccc(Cl)c3)o2)CC1 (stereo unspecified)	TDP1 cell CPT inconclusive
CC(C)C(N)c1csc(Nc2ccc(C(=O)NCCCO)cn2)n1 (stereo unspecified)	HT1080-NT tox inconclusive
Cc1ccc(S(=O)(=O)N2C[C@]3(O)C[C@@H]4C(=O)N(c5ccccc5)C(=O)[C@@H]4C[C@]3(OC(=O)NCc3ccccc3)C2)cc1	none
O=C(Nc1ccc(S(=O)(=O)N2CCCC2)cc1)c1ccccc1	DT40 TDP1 no CPT 23µM
COc1ccc(NC(=O)c2cc3ccccc3oc2=O)c(OC)c1	none
CCOc1cccc(N(C(=O)CCC(=O)Nc2cc(C)on2)C(C(=O)NC(C)(C)C)c2ccc(OC)cc2)c1 (stereo unspecified)	DT40 TDP1 no CPT inconclusive, TDP1 cell CPT 29µM
C=C(C)CNC(=S)N/N=C/c1ccco1	DT40 TDP1 no CPT 5.17µM, TDP1 cell CPT 18.4µM
COC(=O)c1ccc(Nc2c([N+](=O)[O-])c(=O)oc3ccccc23)cc1	DT40 TDP1 no CPT inconclusive, IL1B secr inh -77.9
O=C(Cc1ccc(NC(=O)C2CCN(C(=O)C3CCCCC3)CC2)cc1)Nc1cccc(C(=O)N2CCCCC2)c1	none
CC(C)C(=O)Nc1ccc(COc2ccccc2CN(Cc2ccccc2)C(=O)OC(C)(C)C)cc1	DT40 TDP1 no CPT 15µM, TDP1 cell CPT 15µM, HT1080 IDH1KD tx inconclusive
Cn1nccc1C(=O)NC1CCCc2c1cnn2-c1cc(F)cc(F)c1 (stereo unspecified)	DT40 TDP1 no CPT inconclusive, TDP1 cell CPT 15µM
O=C(CCS(=O)(=O)c1ccccc1)Nc1nc(-c2ccccn2)cs1	DT40 TDP1 no CPT 13µM, TDP1 cell CPT 18.4µM
CC(=O)Nc1ccc(Nc2cc(C)nc3c(-c4ccc(Cl)cc4)cnn23)cc1	DT40 TDP1 no CPT 23µM, TDP1 cell CPT 18µM, HT1080 IDH1KD tx inconclusive
CC(NC(=O)C(=O)N1CCOCC1)C(c1cccs1)N1CCN(c2ccccc2F)CC1 (stereo unspecified)	none
S=C(Nc1ccc(Cl)cc1)N1CCN(Cc2ccccc2)CC1	none
COC(=O)c1ccc(OCC(O)Cn2cnc3cc(C)c(C)cc32)cc1 (stereo unspecified)	DT40 TDP1 no CPT 9.2µM, TDP1 cell CPT inconclusive (no result: HT1080-NT tox, IL1B secr inh, HT1080 IDH1KD tx)

Screening results as filed in PubChem.
